Mcl1 Noxa PPI: disrupts binding of human Mcl-1 to Noxa peptide | Q07820 | TR-FRET Mcl-1/Noxa peptide binding, 2 h | inhibition, % at 21.7 µM | 220,000 tested, 1.5% active;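 active means compounds that cut the protein-peptide binding signal by more than 50% relative to plate controls in a single-dose test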;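 further: His-tagged Mcl-1 with rhodamine Noxa BH3 peptide and terbium anti-His antibody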
Target sequence (Q07820 whole entry, looked up): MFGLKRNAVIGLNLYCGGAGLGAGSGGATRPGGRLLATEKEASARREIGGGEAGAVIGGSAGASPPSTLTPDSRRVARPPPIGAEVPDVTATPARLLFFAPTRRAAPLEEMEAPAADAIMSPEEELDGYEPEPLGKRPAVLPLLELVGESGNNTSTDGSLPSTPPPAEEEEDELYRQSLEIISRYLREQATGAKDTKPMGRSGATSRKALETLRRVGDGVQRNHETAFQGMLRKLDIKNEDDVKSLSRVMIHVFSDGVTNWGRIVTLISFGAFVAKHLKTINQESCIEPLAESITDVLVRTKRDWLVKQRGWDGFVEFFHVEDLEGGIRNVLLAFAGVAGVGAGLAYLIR
Bcl-xL primary: Bcl-xL (human) inhibition. Q07817. GST-Bcl-xL / FITC-Bim BH3 peptide fluorescence polarization. inhibition, % at 10.9 µM. 320,000 tested, 0.7% active. AID 2129;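 active means inhibition above the mean of all tested compounds plus 3 SD, cutoff set per campaign, cut at about 30% in these data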;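 further: inhibitors lower millipolarization by displacing the labeled peptide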
Target sequence (Q07817 whole entry, looked up): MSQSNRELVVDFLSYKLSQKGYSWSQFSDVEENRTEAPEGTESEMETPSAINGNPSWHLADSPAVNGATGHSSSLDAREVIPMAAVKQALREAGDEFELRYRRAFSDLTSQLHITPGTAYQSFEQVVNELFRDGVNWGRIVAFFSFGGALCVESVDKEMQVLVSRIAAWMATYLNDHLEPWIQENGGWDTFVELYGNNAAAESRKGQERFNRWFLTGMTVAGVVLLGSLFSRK
MCL1 BIM primary: disrupts human MCL1 binding to BIM-BH3 peptide. Q07820. GST-MCL1 / FITC-Bim-BH3 fluorescence polarization. inhibition, % at 10.9 µM. 320,000 tested, 0.68% active. AID 2057;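 active means inhibition above the mean inhibition of all tested compounds plus 3 SD, set per campaign, cut at about 40% in these data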;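 further: higher means more loss of mP so more displacement of Bim peptide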
GLD-1 RNA inh: GLD-1-TGE RNA interaction inhibition (C. elegans); Q17339; inhibition, % at 5.96 µM; purified GLD-1 + fluorescein TGE RNA, fluorescence polarization; AID 2280; 320,000 tested, 0.44% active;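 active means percent inhibition above a per-plate cutoff, the plate mean of test compounds plus 3 SD, cut at about 30% in these data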
Bim-Mcl-1: human Bim-Mcl-1 interaction inhibition. Q07820. Bead-based flow cytometry, Bim peptide-Mcl-1 binding. inhibition, % at 10 µM. 190,000 tested, 0.1% active; in the data active means inhibition above about 40%
Mcl1-Bid inh: Mcl-1/Bid interaction inhibition | AID 1021 | Q07820 | TR-FRET Mcl-1/Bid-Dy647 peptide binding, 1536-well | inhibition, % at 21.7 µM | 220,000 tested, 0.97% active;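 active means compounds that cut the binding signal by more than half at the single screening dose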;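 further: His-tagged Mcl-1 with europium anti-His antibody binding Bid BH3 peptide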
Each line names hits and unclear results; the compound was inactive in the other large screens. Sampled rows, rich in hits. Any-hit rate of the full collection: about 2.3%.

O=[N+]([O-])c1ccc(N/N=C/c2cccc(O)c2O)c(S(=O)(=O)N2CCOCC2)c1	none
O=C(O)c1ccc(NS(=O)(=O)c2ccc3c(c2)C(=O)c2ccccc2C3=O)cc1	Bcl-xL primary 37
COc1ccc(CN2CCCC(C(=O)N3CCCC3)C2)c(OC)c1 (stereo not given)	none (no result: Mcl1 Noxa PPI, Bim-Mcl-1, Mcl1-Bid inh)
Cc1cc(O)cc2c1C(=O)/C(=C/c1ccco1)O2	Bcl-xL primary 63, MCL1 BIM primary 48, GLD-1 RNA inh 50 (no result: Mcl1 Noxa PPI, Bim-Mcl-1, Mcl1-Bid inh)
O=C(O)CC(NC(=O)/C(=C/c1ccccc1)NC(=O)c1ccccc1)c1ccccc1 (stereo not given)	none (no result: Mcl1 Noxa PPI, Bim-Mcl-1, Mcl1-Bid inh)
COC(=O)c1ccccc1S(=O)(=O)N1CCn2cccc2C1C (stereo not given)	Mcl1-Bid inh 69
CCOC(=O)C(=CNc1ccc2c(c1)CCN2C(C)=O)C(=O)OCC	none (no result: Bim-Mcl-1)
COc1cc(/C=C2\SC(N)=NC2=O)cc(Cl)c1O	none (no result: Mcl1 Noxa PPI, Bim-Mcl-1, Mcl1-Bid inh)
Cc1nn(-c2ccccc2C(=O)O)c(=O)c2ccccc12	Mcl1-Bid inh 88 (no result: Mcl1 Noxa PPI)
Cn1c(=O)c2c(SCC(=O)Nc3ccccc3F)nc(-c3ccccc3F)nc2n(C)c1=O	none (no result: Mcl1 Noxa PPI, Bim-Mcl-1, Mcl1-Bid inh)
CN(C)c1ccc(-c2nnc(-c3ccc(S(=O)(=O)C(F)F)cc3)o2)cc1	Mcl1-Bid inh 72.7
O=C(COC(=O)/C=C/c1ccc([N+](=O)[O-])cc1)NC1CCCCC1	none (no result: Mcl1 Noxa PPI, Bim-Mcl-1, Mcl1-Bid inh)
Cc1sc(-c2ccncc2)nc1OC(=O)c1ccc(F)cc1F	none
CN(CC(=O)Nc1ccccc1Cl)C(=O)c1cccc(-n2cccc2)c1	none (no result: Mcl1 Noxa PPI, Bim-Mcl-1, Mcl1-Bid inh)
Cc1ccccc1NC(=O)c1cc([N+](=O)[O-])ccc1NCCN1C(=O)CCC1=O	none
CCOc1ccc(CN2CCC(n3nccc3NC(=O)c3ccccc3OC)CC2)cc1	none (no result: Mcl1 Noxa PPI, Bim-Mcl-1, Mcl1-Bid inh)
C=CCNC(=O)CN1CCN(C(c2ccccc2)c2ccccc2)CC1	none (no result: Mcl1 Noxa PPI, Bim-Mcl-1, Mcl1-Bid inh)
O=C(O)[C@@H](c1ccccc1)N1Cc2ccccc2C1=O	Mcl1-Bid inh 98
NC(=S)n1[nH]c(-c2ccc([N+](=O)[O-])cc2)c(N=Nc2cccc(Cl)c2)c1=O	Mcl1 Noxa PPI 93, Mcl1-Bid inh 82 (no result: Bcl-xL primary, MCL1 BIM primary, GLD-1 RNA inh)
Cc1cc(NC(=O)c2noc3c2CCc2ccccc2-3)no1	Mcl1-Bid inh 67
O=C1N(c2ccccc2)CCN1c1ccccc1	none (no result: Mcl1 Noxa PPI, Bim-Mcl-1, Mcl1-Bid inh)
O=C(COC(=O)c1cc[n+]([O-])cc1)NCc1ccccc1Cl	Mcl1 Noxa PPI 72
COc1ccc(OC)c(CN2CCC(C(=O)N3CCOCC3)CC2)c1	Mcl1-Bid inh 53
NS(=O)(=O)c1ccc(NC(=O)c2ccc(-c3ccccc3)cc2)cc1	none (no result: Bcl-xL primary, MCL1 BIM primary, GLD-1 RNA inh)
COc1ccccc1C1NC=C([N+](=O)[O-])C=C1[N+](=O)[O-] (stereo not given)	Mcl1 Noxa PPI 77
CC(C)(C)C(=O)Nc1ccc(-c2cc3cc(Cl)ccc3o2)cc1	none (no result: Bim-Mcl-1)
Cc1cc(C)cc(NC2=CC(=O)CC(c3ccco3)C2)c1 (stereo not given)	none
COc1ccccc1NC(=O)NCc1nc(-c2ccc(C(F)(F)F)cc2)no1	none (no result: Bim-Mcl-1)
Cc1cc(NS(=O)(=O)c2ccc(NC(=O)c3cc4cc(Br)ccc4oc3=O)cc2)no1	Mcl1-Bid inh 57
CCOc1ccccc1-c1c2cc(O)c(=O)cc-2oc2cc(O)c(O)cc12	Mcl1 Noxa PPI 59.1 (no result: Bcl-xL primary, MCL1 BIM primary, GLD-1 RNA inh)
COCCNC(=O)C(=O)NNC(=O)CCc1ccccc1	none
C[C@H](O)[C@H](O)[C@H]1CNc2nc(N)[nH]c(=O)c2N1	Bcl-xL primary 32.8 (no result: Mcl1 Noxa PPI, Bim-Mcl-1, Mcl1-Bid inh)
CN1C(=O)c2ccccc2N(C)C1c1cccc(O)c1 (stereo not given)	none (no result: Mcl1 Noxa PPI, Bim-Mcl-1, Mcl1-Bid inh)
Cc1ccc(S(=O)(=O)CCC(=O)OCc2ccc(S(=O)(=O)C(C)C)cc2)cc1	none
CC1=NN(c2ccccc2)C(=O)/C1=C/c1c(O)n(-c2ccc(F)c(Cl)c2)[nH]c1=O	Mcl1 Noxa PPI 86
COc1ccc(-c2c(=O)n(OCc3ccccn3)c3ccccc3[n+]2[O-])cc1OC	Mcl1 Noxa PPI 54
CCN(CC)c1ccc(NC(=O)c2cc(Cl)ccc2OC)cc1	Mcl1 Noxa PPI 66
COC(=O)c1ccc2nc(Nc3nc4c(F)cc(F)cc4s3)sc2c1	Mcl1 Noxa PPI 81, Mcl1-Bid inh 64
Cc1ccccc1Nc1nc(N)nc(COC(=O)[C@@H](NC(=O)c2ccccc2Cl)C(C)C)n1	none (no result: Mcl1 Noxa PPI, Bim-Mcl-1, Mcl1-Bid inh)
Cc1cccc(NC(=O)C2CCCN(S(=O)(=O)c3ccc4[nH]c(=O)ccc4c3)C2)c1 (stereo not given)	none (no result: Mcl1 Noxa PPI, Bim-Mcl-1, Mcl1-Bid inh)
CC(=O)Oc1ccc(Cl)cc1/C=C/c1ccc2ccccc2n1	Mcl1-Bid inh 97
CCCNC(=O)c1ccc(Cn2c(=S)[nH]c3c([nH]c4ccc(OC)cc43)c2=O)cc1	Mcl1 Noxa PPI 60
Cc1cc([N+](=O)[O-])ccc1NC(=O)CSc1nncn1-c1cccnc1	none (no result: Mcl1 Noxa PPI, Bim-Mcl-1, Mcl1-Bid inh)
CCCNS(=O)(=O)c1ccc(OCC(=O)N2CCCC2)cc1	none
CCNc1ccc(Br)cc(C(=O)/C=C/c2c(Cl)cccc2Cl)c1=O	Mcl1 Noxa PPI 102
CN1CCN(c2nc3ccccc3nc2C(C#N)S(=O)(=O)c2ccccc2)CC1 (stereo not given)	none (no result: Bim-Mcl-1)
O=C(Cn1nnc(-c2ccccc2NC(=O)c2cccs2)n1)Nc1ccccc1	Mcl1-Bid inh 87.0
C=CCN(c1ccccc1)S(=O)(=O)c1cccc(C(=O)Nc2cccc(C)n2)c1	none (no result: Mcl1 Noxa PPI, Bim-Mcl-1, Mcl1-Bid inh)
COc1cccc(N=Cc2ccc(O)cc2O)c1	Bcl-xL primary 43, MCL1 BIM primary 43
COc1cc(/C=C/c2nnc3c4ccccc4ncn23)cc(OC)c1OC	Mcl1 Noxa PPI 52
CCCCn1c(O)c(N=NC(=O)c2ccccc2NS(=O)(=O)c2cccs2)c2ccccc21	none
COc1cccc(N2CCN(C3CC(=O)N(c4ccc(F)c(Cl)c4)C3=O)CC2)c1 (stereo not given)	none
CCOC(=O)c1ccc(S(=O)(=O)N2CCN(S(=O)(=O)CC)CC2)cc1	none
CCCc1cnc(N2CCN(C(=O)c3ccccc3)CC2)nc1	none (no result: Mcl1 Noxa PPI, Bim-Mcl-1, Mcl1-Bid inh)
O=C(Cn1cncc1-c1ccc([N+](=O)[O-])cc1)Nc1ccccc1F	GLD-1 RNA inh 33
COc1ccc(O)c(N)c1	Mcl1 Noxa PPI 89 (no result: Bcl-xL primary, MCL1 BIM primary, GLD-1 RNA inh)
COc1ccccc1C(=O)Nc1ncc2c(n1)CC(c1ccco1)CC2=O (stereo not given)	Mcl1 Noxa PPI 54
COc1ccc(S(=O)(=O)N(C)Cc2ccc3c(c2)OCCO3)cc1	none (no result: Mcl1 Noxa PPI, Bim-Mcl-1, Mcl1-Bid inh)
O=Cc1ccc2oc3nc4n(c(=O)c3c(=O)c2c1)CCCS4	Mcl1 Noxa PPI 73
N#Cc1ccc(S(=O)(=O)N2CCc3[nH]c4ccc(F)cc4c3C2)cc1	none (no result: Bim-Mcl-1)
Cn1c(NC(=O)c2ccccc2C(F)(F)F)cc(=O)n(C)c1=O	GLD-1 RNA inh 162
CC1(C)CC(=O)C(C(c2ccc(F)cc2)C2C(=O)CC(C)(C)CC2=O)C(=O)C1	none
O=C1c2ccc(-c3ccc(Cl)c(C(F)(F)F)c3)cc2S(=O)(=O)c2cccc(C(=O)N3CCN(c4ccc(Cl)cn4)CC3)c21	none (no result: Mcl1 Noxa PPI, Bcl-xL primary, MCL1 BIM primary, Bim-Mcl-1, Mcl1-Bid inh)
O=C(Cc1cccs1)N/N=C/c1ccco1	none
